{"source": "PubChem BioAssay (NCI)", "note": "The panel holds about 83,000 compounds, 20% with a hit somewhere; the sample as a whole holds those more often.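 Growth was measured after 48 h exposure to one concentration of compound in 96-well plates. Values under 10 count as active.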 A number with no mark means an inactive call. Calls of active or inactive are those of the source.", "data": [{"tested_on": "KM12 colon", "test": "NCI-60 one-dose screen, 48 h (100 = growth as untreated, 0 = no growth, -100 = all killed)", "details": "10 µM unless noted", "values": [{"smiles": "O=c1oc2ccc(Br)cc2c(=O)n1-c1ccc(Br)cc1F", "growth": "-20% (active)"}, {"smiles": "NCCNc1nc2ccccc2c2c(=O)c3cc(F)cc(Cl)c3sc12", "growth": "-82.6% (active)"}, {"smiles": "CCCN1CCN(c2ccc3nc(-c4ccc5nc(-c6cc(OC)ccc6OC)[nH]c5c4)[nH]c3c2)CC1", "growth": "32.3%"}, {"smiles": "Cc1ccc(C2CC(c3ccc(Nc4nc(NCCO)nc(Nc5ccc(Cl)cc5)n4)cc3)=NN2c2cc(Cl)cc(Cl)c2)cc1", "note": "(centres undefined)", "growth": "103%"}]}]}
